Source: PubChem BioAssay (Tox21)
Records with an inconclusive call do not appear. Entries that show only a call come without a potency. Activity calls are given as the source filed them. Calls follow the shape of the dose curve; as a rule, active = well fitted curve in the direction sought with a large enough effect in the repeat runs; inconclusive = weak or mixed curves; inactive = no such curve, though single readings can be large; an effect the other way counts as inactive or inconclusive.

Experiments:
[1] = A CellTox Green Cytotoxicity Assay to monitor cytotoxicity in HepG2 cells - 16 hour (AID 1224876); also: nearly all actives have a fitted effect of over 45% in size; also: potency is read from the fitted curve at half-maximal effect
In short: (§1)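 Real-time, homogeneous cytotoxicity readout: dead-cell DNA staining by CellTox Green in HepG2 monolayers, fluorescence measured at timed intervals up to 40 h of continuous compound exposure.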

[2] = A CellTox Green Cytotoxicity Assay to monitor cytotoxicity in HepG2 cells - 24 hour (AID 1224878); also: nearly all actives have a fitted effect of over 45% in size; also: potency is read from the fitted curve at half-maximal effect
In short: as §1

[3] = qHTS RealTime-Glo MT Cell Viability Assay in HEK293 cells - 0 hour (AID 1224880); also: top concentration of the series differs between compounds; nearly all actives have a fitted effect of over 45% in size
In short: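 Nonlytic bioluminescent viability monitoring. HEK293 at 600 cells/well with reagent; 5 h settle; compound transfer by pintool; plates held at 37 C and read at set time points.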

[4] = A CellTox Green Cytotoxicity Assay to monitor cytotoxicity in HEK293 cells - 32 hour (AID 1224881); also: nearly all actives have a fitted effect of over 40% in size; also: potency is read from the fitted curve at half-maximal effect
In short: (§2)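 Cytotoxicity was tracked continuously in HEK293 cells by a DNA-binding dye excluded from viable cells. Compounds were transferred in DMSO 5 h after seeding; fluorescence was recorded at intervals up to 40 h.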

[5] = A CellTox Green Cytotoxicity Assay to monitor cytotoxicity in HepG2 cells - 0 hour (AID 1224882); also: nearly all actives have a fitted effect of over 35% in size; also: potency is read from the fitted curve at half-maximal effect
In short: as §1

[6] = A CellTox Green Cytotoxicity Assay to monitor cytotoxicity in HepG2 cells - 32 hour (AID 1224883); also: nearly all actives have a fitted effect of over 50% in size; also: potency is read from the fitted curve at half-maximal effect
In short: as §1

[7] = A CellTox Green Cytotoxicity Assay to monitor cytotoxicity in HEK293 cells - 8 hour (AID 1224884); also: nearly all actives have a fitted effect of over 35% in size; also: potency is read from the fitted curve at half-maximal effect
In short: as §2

[8] = qHTS RealTime-Glo MT Cell Viability Assay in HepG2 cells - 16 hour (AID 1224885); also: nearly all actives have a fitted effect of over 50% in size; also: potency is read from the fitted curve at half-maximal effect
In short: (§3)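 Tox21 10K library screened in qHTS format on HepG2 cells carrying RealTime-Glo reagents. Compounds were added after a 5 h preincubation, and the luminescent signal from continuous culture was measured repeatedly during 40 h treatment.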

[9] = qHTS RealTime-Glo MT Cell Viability Assay in HepG2 cells - 32 hour (AID 1224877); also: nearly all actives have a fitted effect of over 55% in size; also: potency is read from the fitted curve at half-maximal effect
In short: as §3

[10] = A CellTox Green Cytotoxicity Assay to monitor cytotoxicity in HepG2 cells - 40 hour (AID 1224879); also: nearly all actives have a fitted effect of over 40% in size; also: potency is read from the fitted curve at half-maximal effect
In short: as §1

SMILES | Potency [1] | Potency [2] | Potency [3] | Potency [4] | Potency [5] | Potency [6] | Potency [7] | Potency [8] | Potency [9] | Potency [10]
O=C(CCCCCCCCc1cccnc1)N1CCC(C=C(c2ccccc2)c2ccccc2)CC1 | inactive | inactive | inactive | inactive | inactive | inactive | inactive | 49 µM (active) |  | 
CN1CC[C@H](c2c(O)cc(O)c3c(=O)cc(-c4ccccc4Cl)oc23)[C@H](O)C1 |  | 0.268 µM (active) | inactive | inactive | inactive | 0.213 µM (active) | inactive |  | inactive | 0.239 µM (active)
ClC(c1ccccc1)(c1ccccc1)c1ccccc1 |  | inactive | inactive | inactive |  |  | inactive | inactive | inactive | inactive
CC/C(=C(/c1ccc(O)cc1)c1ccc(OCCN(C)C)cc1)c1ccccc1 |  | 18.2 µM (active) | inactive | 22.9 µM (active) | inactive | 14.4 µM (active) | 28.8 µM (active) | 28.8 µM (active) | 14.4 µM (active) | 12.9 µM (active)
C=C1CC[C@H]2O[C@]2(C)CC[C@@H]2[C@@H]1CC2(C)C |  | inactive | inactive | inactive | inactive | inactive | inactive | inactive | inactive | inactive
c1ccc2occc2c1 |  | inactive | inactive | inactive | inactive | inactive | inactive | inactive | inactive | inactive
CCCOC(=O)c1ccc(O)cc1 | inactive | inactive | inactive | inactive |  | inactive | inactive | inactive |  | 
CCCCCCCCOC(=O)c1cc(O)c(O)c(O)c1 |  | 43.6 µM (active) | inactive |  | inactive | 43.6 µM (active) | inactive | 19.5 µM (active) | 19.5 µM (active) | 24.5 µM (active)
CCOC=C(C(=O)OCC)C(=O)OCC |  | inactive | inactive | inactive | inactive | inactive | inactive |  | inactive | inactive
C=CCc1cc(S(=O)(=O)c2ccc(O)c(CC=C)c2)ccc1O | inactive | inactive |  | inactive | inactive | inactive | inactive |  |  | inactive
O=[N+]([O-])c1ccc(O)c2ncccc12 |  | inactive | inactive | inactive |  |  | inactive | inactive | inactive | 4.25 µM (active)
CCCCC/C=C\C=C\C(=O)OCC | inactive | 22.8 µM (active) | inactive |  |  | 25.6 µM (active) | inactive |  |  | 36.1 µM (active)
Cc1ccc(N=Nc2c(O)ccc3ccccc23)c(C)c1 |  | inactive |  | inactive | inactive | inactive | inactive | inactive | inactive | inactive
Oc1cccc2c(O)cccc12 |  | inactive | inactive | inactive |  | inactive | inactive |  | inactive | inactive
CC1(C)[C@H](C(=O)OCc2cccc(Oc3ccccc3)c2)[C@@H]1C=C(Cl)Cl |  | inactive | inactive | inactive | inactive | inactive | inactive | inactive | inactive | inactive
CN1CCN(c2ccccc2/C=C2\SCCN(c3ccc(Cl)c(Cl)c3)C2=O)CC1 |  | 24.5 µM (active) | inactive | 49 µM (active) | inactive | 21.9 µM (active) |  | 43.6 µM (active) | 21.9 µM (active) | 19.5 µM (active)
CCn1c2ccccc2c2ccccc21 |  | inactive | inactive | inactive | inactive | inactive | inactive | inactive | inactive | inactive
Nc1c(Br)cc([N+](=O)[O-])cc1Br |  | inactive | inactive | inactive | inactive | inactive | inactive |  | inactive | inactive
N#Cc1nc(Cl)c(Cl)c(Cl)c1Cl | 49 µM (active) | 49 µM (active) | inactive |  | inactive | 27.5 µM (active) | inactive | 21.9 µM (active) |  | 24.5 µM (active)
Brc1cc(Br)cc(Br)c1 |  | inactive | inactive | inactive | inactive | inactive | inactive | inactive | inactive | inactive
COc1cc(/C=C/C(=O)CC(=O)/C=C/c2ccc(O)c(OC)c2)ccc1O | 49.3 µM (active) | 49.3 µM (active) |  | 39.2 µM (active) | 43.9 µM (active) |  | 49.3 µM (active) |  |  | 19.6 µM (active)
Cn1ccnc1 |  | inactive | inactive | inactive | inactive | inactive | inactive | inactive | inactive | inactive
CCN(CCC#N)c1ccc(N=Nc2ccc([N+](=O)[O-])cc2)cc1 |  | inactive | inactive | inactive | inactive | inactive | inactive | inactive | inactive | inactive
O=C(NCc1ncc(C(F)(F)F)cc1Cl)c1c(Cl)cccc1Cl |  | inactive | inactive | inactive |  | 21.9 µM (active) | inactive | inactive | inactive | 17.4 µM (active)
Cc1ccc(Cl)c(N)c1Cl | inactive |  | inactive |  |  |  | inactive | inactive |  | 
COC(=O)c1ccc([N+](=O)[O-])cc1 |  | inactive | inactive | inactive | inactive | inactive | inactive | inactive | inactive | inactive
O=C1C=CC(=O)N1c1cccc(N2C(=O)C=CC2=O)c1 | 13.8 µM (active) | 12.3 µM (active) | inactive |  | inactive |  | inactive |  |  | 12.3 µM (active)
